From ChEMBL document CHEMBL1157539, “Thousands of chemical starting points for antimalarial lead identification” (Nature, 2010)

Test system: Plasmodium falciparum
Assay: GSK_TCMDC: Inhibition of Plasmodium falciparum Dd2 in whole red blood cells, using parasite LDH activity as an index of growth. Test compounds present at 2uM
Format: functional

**Q.** How did the Inhibition turn out when `O=C(N[C@@H](Cc1ccccc1)C(=O)NC1CCCCCC1)c1ccc(O)c(-c2ccc(Cl)c(Cl)c2)c1` was run?
**A.** 99%

**Q.** `Cc1ccc(Oc2c(-c3ccccc3CN3CCCC3CN(C)C)cnn(C)c2=O)cn1.O=C(O)C(F)(F)F` (configuration not stated) was tested. Which Inhibition did it give?
**A.** 9%

**Q.** How did the Inhibition turn out when `Cc1nc(-c2ccc(-c3ccc(C(=O)Nc4ccc(I)c(OCC5CCCN5C)c4)cc3)c(C)c2)no1.Cl` (configuration not stated) was run?
**A.** 39%

**Q.** For `O=C(Cc1c[nH]cn1)Nc1cccc(-c2ccc(-c3nc4cc(F)ccc4[nH]3)s2)c1`, which Inhibition is on record?
**A.** 94%

**Q.** `CCCCCN1CCC(NS(=O)(=O)c2cccc(C(=O)Nc3ccc(Cl)cc3)c2)CC1.O=C(O)C(F)(F)F` was tested. Which Inhibition did it give?
**A.** 29%

**Q.** For `Cc1ccc2cc(NC(=O)c3cccc(C(=O)Nc4ccc5nc(C)ccc5c4)n3)ccc2n1`, which Inhibition is on record?
**A.** 23%

**Q.** Which Inhibition does the source give for `CCn1c(-c2nonc2N)nc2c(-c3cccc(NC(=O)Nc4ccc(Cl)cc4)c3)ncc(OCCCN)c21.O=C(O)C(F)(F)F` here?
**A.** 72%

**Q.** For `CCCCOc1ccccc1C(=O)NCc1csc(-c2ccccc2)n1`, which Inhibition is on record?
**A.** 91%

**Q.** For `CN(C)CCOc1ccc(N2CCN(CCCCNC(=O)c3ccc(NC(=O)c4ccc(Cl)cc4)cc3)CC2)cc1`, which Inhibition is on record?
**A.** 98%

**Q.** How did the Inhibition turn out when `COc1c(Br)cc(Br)cc1C(C)=O` was run?
**A.** 0%

**Q.** For `Cc1[nH]cc(Br)c(=O)c1-c1ccc(Oc2ccc(OC(F)(F)F)cc2)cc1`, which Inhibition is on record?
**A.** 92%

**Q.** With `CCNC(=O)c1ccc(-n2nc(C)cc2-c2ccccc2)cc1` as the compound, how does the Inhibition read?
**A.** 54%

**Q.** For `O=C(NC1CCCC1)c1ccc(N2CCC(NCc3cccc(C(F)(F)F)c3)CC2)cc1`, which Inhibition is on record?
**A.** 75%

**Q.** `Cc1cc2c(cc1C(F)(F)F)N(C(=O)Nc1cc(OCCN(C)C)cc(C(F)(F)F)c1)CC2.Cl` was tested. Which Inhibition did it give?
**A.** 19%

**Q.** Which Inhibition does the source give for `Cc1cc(CNCC2CCC(CNCCCc3ccccc3)CC2)ccc1O` (configuration not stated) here?
**A.** 0%

**Q.** For `CN1CCC(N2CCN(Cc3cccc(-c4ccc(-c5nc6ccccc6[nH]5)cc4)c3)CC2)CC1.O=C(O)C(F)(F)F`, which Inhibition is on record?
**A.** 99%

**Q.** Which Inhibition does the source give for `Cc1ccc(C(=O)Nc2ccc(OC3CCN(CCC(C)C)C3)c(Cl)c2)cc1.O=C(O)C(F)(F)F` (configuration not stated) here?
**A.** 38%

**Q.** With `O=C(Nc1ccccc1)Nc1ccc(-n2ccc(C(F)(F)F)n2)cc1` as the compound, how does the Inhibition read?
**A.** 85%

**Q.** For `COc1ccc(CCN(C)CCCN2CCC(NC(=O)c3cccc4c(=O)c5ccccc5[nH]c34)CC2)cc1OC.O=C(O)C(=O)O`, which Inhibition is on record?
**A.** 72%

**Q.** How did the Inhibition turn out when `Cn1nccc1C(=O)NCCNCc1cccc(-c2csc(-c3nc4ccccc4[nH]3)c2)c1.O=C(O)C(F)(F)F` was run?
**A.** 2%

**Q.** `CCCC(CC)n1ccc2c3c(N)nc(N)nc3ccc21.CS(=O)(=O)O` (configuration not stated) was tested. Which Inhibition did it give?
**A.** 97%

**Q.** For `CC1(CCc2ccccc2)N=C(N)N(Cc2ccccc2)C(=O)C1c1ccc(Cl)c(Cl)c1.O=C(O)C(F)(F)F` (configuration not stated), which Inhibition is on record?
**A.** 96%

**Q.** For `CCc1cccc(-n2c(=O)c3cccnc3n2CC(=O)NCc2ccccc2Cl)c1`, which Inhibition is on record?
**A.** 19%

**Q.** Which Inhibition does the source give for `CCCCc1cc(NCC)nc(Nc2cccc(OC)c2)n1` here?
**A.** 69%

**Q.** Which Inhibition does the source give for `Br.CC1(C)NC(N)=NC(=N)N1OCCCCOc1ccc(Cl)cc1C1CCCCC1` here?
**A.** 97%

**Q.** `COc1ccccc1N1CCN(C(C(=O)NCc2ccc3c(c2)OCO3)c2ccc3c(c2)OCCCO3)CC1` (configuration not stated) was tested. Which Inhibition did it give?
**A.** 13%

**Q.** `O=C(O)C(F)(F)F.Oc1ccc(CCCNc2nc(NCc3cccc4ccccc34)nc(NC3CCNCC3)n2)cc1` was tested. Which Inhibition did it give?
**A.** 0%

**Q.** For `CN(C)Cc1cccc(-c2cnc(N)c(-c3nc4cc(S(C)(=O)=O)ccc4[nH]3)c2)c1.O=C(O)C(F)(F)F`, which Inhibition is on record?
**A.** 61%

**Q.** For `Cc1cc2nc(-c3ccc(OCC(=O)NCc4ccc(C(C)(C)C)cc4)cc3)[nH]c2cc1C`, which Inhibition is on record?
**A.** 0%

**Q.** Which Inhibition does the source give for `CC1CN(Cc2ccc(-c3ccc(-c4nc5cc(F)ccc5[nH]4)cc3)cc2)CC(C)O1.O=C(O)C(F)(F)F` (configuration not stated) here?
**A.** 93%

**Q.** How did the Inhibition turn out when `Cc1cccc2nc(-c3ccc(-c4ccc(NC(=O)Nc5ccc(Cl)c(Cl)c5)cc4)s3)[nH]c12` was run?
**A.** 100%

**Q.** How did the Inhibition turn out when `CN1CCC(C(=O)N(Cc2ccc(-c3ccc(CNCCc4ccc(S(C)(=O)=O)cc4)cn3)cc2)Cc2ccc3c(c2)OCO3)CC1.O=C(O)C(F)(F)F` was run?
**A.** 51%

**Q.** Which Inhibition does the source give for `CN(C)CCNc1cc(-c2ccc3ccccc3c2)nc2ccccc12` here?
**A.** 58%

**Q.** For `Cc1cc(=O)c(-c2ccc(Oc3ccc(Cl)cc3Cl)cc2)c(C)[nH]1`, which Inhibition is on record?
**A.** 73%

**Q.** Which Inhibition does the source give for `CN1CCN(c2ccnc3ccc(NC(=O)Cc4ccc5ccccc5c4)cc23)CC1` here?
**A.** 89%

**Q.** `Oc1ccccc1CN(CCCN(Cc1ccccn1)Cc1ccccc1O)Cc1ccccn1` was tested. Which Inhibition did it give?
**A.** 92%

**Q.** `Cc1ccc(O)cc1Nc1ccnc2cc(-c3cccc(CNCCS(C)(=O)=O)c3)ccc12` was tested. Which Inhibition did it give?
**A.** 100%
